# Assay outcomes as filed in PubChem BioAssay.
# Resorufin autofl = resorufin region autofluorescence. Compound fluorescence, resorufin region 547/598 nm, buffer; stronger effect = higher value. max dye-equivalent concentration, M. 0.04% of 59,000 active
#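 Intrinsic fluorescence profiled in the resorufin window (ex 547 nm, em 598 nm) after 15 min at room temperature in pH 8.0 Tris buffer (100 mM); responses normalized against a six-point resorufin standard series as dye-equivalent concentration.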
# A647 autofl = compound fluoresces in the A647 spectral region. 59,000 tested, under 10 active. max dye-equivalent concentration, M. Compound fluorescence, A647 channel (570/671 nm), Tris buffer. AID 592;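 further: values scaled relative to a standard on each plate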
#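 Fluorescence read (570 nm ex, 671 nm em) after 15 min RT incubation of compounds in 100 mM Tris buffer, pH 8.0; values expressed as dye-equivalent concentration against a six-point A647 standard series on each plate.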
# Rhodamine fluor = rhodamine region autofluorescence; Rhodamine-region fluorescence, 547/598 nm, Tris buffer; stronger effect = higher value; max dye-equivalent concentration, M; 0.05% of 59,000 active; AID 594; in the data active means max dye-equivalent concentration above about 11 nM; inconclusive means between about 1.1 nM and that limit
#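 Read-out is relative fluorescence at 547 nm excitation and 598 nm emission, expressed as dye-equivalent concentration using rhodamine standards on every plate. Each compound was profiled across a concentration series after 15 min in 100 mM Tris, pH 8.0.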
# A488 autofl = compound autofluorescence in A488 spectral region | compound autofluorescence, A488 spectral region, dye equivalency; Compound Type: qHTS ECL - MLSMR | max dye equivalency, M | 0.1% of 59,000 active
#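 Spectroscopic profiling in the A488 region: compounds in pH 8.0 Tris (100 mM), 15 min RT, CCD imaging with 480 nm excitation and 540 nm emission; responses normalized against A488 dye standards.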
# TexasRed autofl = compounds fluorescent in Texas Red spectral region | AID 587 | Compound fluorescence, Texas Red channel, 547/618 nm; stronger effect = higher value | 0.06% of 59,000 active | max dye-equivalent concentration, M; in the data active means max dye-equivalent concentration above about 10 nM; inconclusive means between about 1.1 nM and that limit
#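 Pin-transferred compounds and Texas Red standards go into 100 mM Tris buffer, pH 8.0. After 15 min at room temperature, plates are imaged with 547/618 nm filters. Each value is a dye-equivalent concentration derived from the per-plate dye curve.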
# Fluorescein autfl = compound fluoresces in the fluorescein spectral region; Compound autofluorescence, 480/540 nm, fluorescein-equivalent; stronger effect = higher value; max fluorescein-equivalent concentration, M; 0.91% of 59,000 active; AID 593; in the data active means max fluorescein-equivalent concentration above about 10 nM; inconclusive means between about 1.1 nM and that limit
#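 Spectral profiling of library compounds in the fluorescein window (480 nm excitation, 540 nm emission) after 15 min at room temperature in pH 8.0 Tris (100 mM). Values are dye-equivalent concentrations.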
# * marks the source's active call; other numbers are inactive results; i = inactive; ? = inconclusive. Compounds with a hit are over-represented: about 0.9% of the library has one in this group of screens. Unless noted, how the calls were made is not given here.
SMILES,Resorufin autofl,A647 autofl,Rhodamine fluor,A488 autofl,TexasRed autofl,Fluorescein autfl
COc1ccccc1/C=c1\sc2nc(-c3ccco3)nn2c1=O,i,6.3e-09,i,i,i,i
CN1CCc2c(sc(/N=C/c3ccco3)c2C(N)=O)C1,i,8.6e-09,i,?,i,2.5e-08M*
CN(C)S(=O)(=O)c1ccc2c(c1)/C(=C/c1cc3c([nH]1)CCCC3)C(=O)N2,i,2.6e-08,i,i,i,1.9e-08M*
Nc1nc(Cl)nc2c1ncn2[C@@H]1O[C@@H](CO)[C@@H](O)[C@H]1O,i,5.8e-09,i,i,i,?
CCN(CC)c1nc2ccccc2nc1C(C#N)C(=O)NCCc1ccccc1 (stereo not given),i,1.5e-08,i,?,?,1.1e-07M*
COc1ccc2[nH]cc(CCNc3ccnc(-c4ccc5c(c4)OCO5)n3)c2c1,i,1.5e-08,i,i,i,?
Cn1ccnc1SCC(=O)c1cc2ccccc2o1,i,1e-09,i,i,i,i
COc1ccc(-n2c(=O)cnc3cnc(N(C)C)nc32)cc1,i,1e-09,i,i,i,i
CN(C)c1ccc(N/C=C/C(=O)c2ccc(F)cc2)cc1,i,1e-09,i,i,i,2.4e-08M*
CCN1C(=O)c2cccc3c(NC(=O)C4CCCCC4)ccc1c23,i,1.7e-09,i,i,i,?
N#Cc1ccccc1-c1ccc2ncnc(NCc3cccs3)c2c1,i,4.2e-08,i,i,i,?
COc1cccc(Cn2c(N)c(C#N)c3nc4ccccc4nc32)c1OC,i,3.2e-08,i,i,i,1.3e-08M*
CCOc1ccccc1-n1c(SCC(N)=O)nnc1-c1cccnc1,i,5e-09,i,i,i,i
COC(=O)[C@H]1[C@@H]2C[C@H]3c4[nH]c5ccccc5c4CCN3C[C@@H]2CC[C@@H]1O,i,1.5e-09,i,i,i,i
CCCOc1ccc(-c2nnc(-c3ccncc3)o2)cc1,i,5.9e-08,i,i,i,?
CN1CCN(c2ncc3nc(-c4cccc(C#N)c4)c(=O)n(Cc4ccc(F)cc4)c3n2)CC1,i,8.2e-09,i,i,i,i
CCOC(=O)C1CCN(c2nc3ccccc3nc2C(C#N)C(=O)OC(C)C)CC1 (stereo not given),i,6.6e-09,i,i,i,1.3e-08M*
O=C(O)CCCNc1cc(N2CCC3(CC2)OCCO3)c2noc3c2c1C(=O)c1ccccc1-3,?,3.5e-08,?,i,1e-08M*,1.3e-08M*
COc1cccc2cc(-c3nc(-c4cccs4)cs3)c(=O)oc12,i,1e-09,i,i,i,2.4e-08M*
CCOC(=O)c1c(C)[nH]c(C=Nc2ccccc2)c1O,i,3.6e-08,i,i,?,1.7e-08M*
COCC(=O)N1CCC2(CC1)CN(C(=O)Nc1cccc(C#N)c1)C2,i,7.9e-09,i,i,i,i
Clc1ccc(CN2CCCN(Cc3ccc(Cl)cc3)C2c2cc3ccccc3c3ccccc23)cc1,i,3.5e-09,i,i,i,1.2e-08M*
CCCn1c(=NC(=O)c2ccncc2)c(C#N)cc2c(=O)n3cccc(C)c3nc21,i,9.1e-09,i,i,i,1.2e-08M*
Cn1c(=O)c2[nH]c(CS(=O)(=O)Cc3nc4c([nH]3)c(=O)n(C)c(=O)n4C)nc2n(C)c1=O,i,3.8e-09,i,?,?,1.2e-07M*
C[C@H]1[C@H](C)CC[C@@]2(C(=O)O)CC[C@]3(C)C(=CC[C@H]4[C@@]5(C)C[C@@H](O)[C@H](O)[C@@](C)(CO)[C@@H]5CC[C@@]43C)[C@@H]12,i,1e-09,i,i,i,i
SMILES,Resorufin autofl,A647 autofl,Rhodamine fluor,A488 autofl,TexasRed autofl,Fluorescein autfl
Oc1cc(O)cc(/C=C\c2ccc(O)c(O)c2)c1,i,1e-09,i,i,i,?
N=C(N)c1ccc(/C=C\c2ccc(C(=N)N)cc2)cc1,i,2e-08,i,i,i,i
CCOC(=O)N1CCC(Nc2nc3ccccc3n3nnnc23)CC1,i,4e-08,i,i,i,1.1e-08M*
Cc1cc(OCC(=O)NCCN2CCOCC2)ccc1Br,i,2.6e-08,i,i,i,2.3e-08M*
Nc1ncn([C@@H]2O[C@@H](CO)[C@@H](O)[C@H]2O)c(=O)n1,i,1e-09,i,i,i,i
Nc1ncnc2c1ncn2[C@@H]1O[C@@H](C(=O)NC2CC2)[C@H](O)[C@@H]1O,i,8.7e-09,i,i,?,?
CCOC(=O)c1csc(NC(=O)CSc2nnnn2-c2ccc(OCC)cc2)n1,i,1e-09,i,i,i,2.3e-08M*
COc1cccc(-c2cn3nc(C)c(C)nc3n2)c1,i,1.4e-09,i,i,i,i
O=C1c2c(O)cc(O)cc2O[C@@H](c2ccc(O)c(O)c2)[C@H]1O,i,2.6e-08,i,i,i,?
CCN1C(=S)SC(=O)C1=C1C=C(C)N(CCO)C(C)=C1,i,1e-09,i,i,i,?
O=C(c1ccco1)[C@@H]1[C@@H]2C(=O)N(c3ccccc3)C(=O)[C@@H]2C2c3ccccc3C=CN21 (stereo not given in full),i,4e-09,i,i,i,1.8e-08M*
O=c1c(O)c(-c2cccs2)oc2ccccc12,i,1.2e-09,i,?,?,3.2e-08M*
COc1ccc([C@@H]2CC(=O)c3c(O)cc(O[C@@H]4O[C@@H](CO[C@@H]5O[C@@H](C)[C@@H](O)[C@@H](O)[C@H]5O)[C@@H](O)[C@@H](O)[C@H]4O)cc3O2)cc1O,i,1.9e-08,i,i,i,?
COc1ccc2c(c1)[C@]1(C)CCC[C@](C)(CO)[C@@H]1CC2,i,1e-09,i,i,i,i
Cc1cc(C)c(S(=O)(=O)N(CC(=O)O)C2CCCCC2)c(C)c1,i,3.5e-08,i,i,i,2.6e-08M*
CC(=O)Oc1cc(OC(C)=O)c2c(=O)cc(-c3ccc(OC(C)=O)c(OC(C)=O)c3)oc2c1,i,1e-09,i,i,i,i
COc1cc(N2C(=O)NC3CC2(C)Oc2ccccc23)cc(OC)c1OC (stereo not given),i,4.2e-08,i,i,i,i
CC1(C)CC(=O)C2=C(C1)N1CCCCC1CC2=O (stereo not given),i,3.2e-08,i,i,i,1.5e-08M*
CN1Cc2sc(N)c(C#N)c2CC1(C)C,i,1e-09,?,?,?,3.1e-08M*
N#CC1=C(N)C(C#N)(C#N)C(c2ccc[nH]2)C2CCCC=C12 (stereo not given),i,1e-09,i,i,i,1.3e-08M*
